Screening results as filed in PubChem.
KDM5B inh: KDM5B demethylase inhibition | Q9UGL1 | KDM5B demethylase, FDH-coupled NADH fluorescence (FDH is formaldehyde dehydrogenase) | Potency, µM (titrated, usually from 57.7 µM), usual class: inhibitors | 220,000 compounds, 2.6% hits; active means well fitted inhibition curve with a large enough effect; further: nearly all actives have a fitted effect of over 70% in size
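Here, H3K4me3 peptide (12.5 µM in substrate mix) is demethylated by KDM5BΔAP, 200 nM final, after 10 min compound exposure. Formaldehyde product is coupled through FDH (0.25 U/mL in mix) to NADH fluorescence; 30-min ΔRFU feeds dose-response curves.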
Of the large screens only hits and unclear results are named; the others gave an inactive call. The sample as a whole holds a higher share of hits than the screen did.

Cc1ccc2c(C)c(C(=O)N(Cc3ccc(Cl)cc3)C3CCS(=O)(=O)C3)oc2c1 (stereo not given)	none
CCc1nc2c(c(-c3ccc(Cl)cc3)n1)CN(C(=O)Nc1ccccc1)CC2	none
Cc1ccc(-c2cn3c(n2)CO[C@@H](CNC(=O)c2ccccc2)C3)cc1	KDM5B inh 31.6µM
O=C1CCCCC(CNC(=O)c2ccccc2F)N1 (stereo not given)	none
CN(Cc1ccccc1)C(=O)Cn1nc2c(cc1=O)CCCC2	none
COc1cc2c(cc1OC)[C@H](C)N(C(=O)c1ccc(F)cc1)CC2	none
Cc1nc2ccc(C(=O)NC(C(=O)O)c3c(C)n[nH]c3C)cc2[nH]1 (stereo not given)	none
C#CCNC(=O)c1cc(-c2ccc([S+](C)(=O)[O-])cc2)c2cccn2n1	none
Cc1ccc(-c2nc(C3CC(=O)N(c4ccc(F)cc4)C3)no2)cc1C (stereo not given)	none
COC(=O)c1ccccc1NC(=O)Cn1ccn2nc3c(c2c1=O)CCCC3	none
Cn1ccnc1-c1ccc(N2CCC(CO)(CCOc3ccccc3)CC2)nn1	KDM5B inh 28.2µM
O=C(O)CC(c1ccc(OC2CCCC2)cc1)N1C(=O)c2ccccc2C1=O (stereo not given)	none
Cc1ccccc1-c1cnc2[nH]cc(CC(=O)NCc3ccccc3)c2c1	none
CN(C)CCN(C)C(=O)c1ccc2c(c1)NC(C)(COc1ccccc1)CO2 (stereo not given)	none
Cc1ncsc1CCN(C)CC1(O)CCCNC1 (stereo not given)	none
COc1cc(OC)cc(-n2nc(C(=O)Nc3ccc4c(c3)OCCO4)c3ccccc3c2=O)c1	none
O=C(c1cccc2[nH]ccc12)N1CCC(c2noc(C3CC3)n2)C1 (stereo not given)	KDM5B inh 22µM
COc1ccc(OC)c(CC(=O)N2CCC3(CC2)OCCCC3O)c1 (stereo not given)	none
CC(=O)Nc1ccc(S(=O)(=O)N[C@H]2CO[C@H]3[C@@H]2OC[C@@H]3n2nnnc2Oc2ccc(-n3cncn3)cc2)cc1	none
CCOC(=O)c1c(N)n(-c2ccc(C)c(Cl)c2)c2nc3ccccc3nc12	none
COCC(=O)N1CCN(C(=O)C2CCCCC2)[C@@H](C(=O)OC)C1	none
c1ccc(CCCNc2nccc(-c3ccccn3)n2)nc1	KDM5B inh 28µM
O=C(NCC(F)F)C1CCCN(c2nc3ncccc3o2)C1 (stereo not given)	KDM5B inh 28.2µM
COc1cc(Nc2nc3c(S(=O)(=O)c4cccc(Cl)c4)nnn3c3ccsc23)cc(OC)c1	none
CC(C)c1noc(-c2cn(C3CCCN(C(=O)c4ccc(Cl)s4)C3)nn2)n1 (stereo not given)	none
C=CCNC(=O)c1ccn2nccc2c1	none
CCN(CC)C(=O)CN(C)c1ncnc2sc3c(c12)CCC(C)C3 (stereo not given)	none
O=C(Cc1ccsc1)N1CCC(Nc2cccnc2)C1 (stereo not given)	none
Cc1ccc(CNC(=O)N2CCN(CC(=O)Nc3cccc(C)c3C)CC2)cc1F	none
CC(C)(C)c1ccc(NC(=O)C2CCCC2)cc1	none
Cc1ccc(C)c(N2CCN(c3nc4ccccc4n4c(C)nnc34)CC2)c1	none
Cn1cc(Cl)c(C(=O)N2CCOC(c3ccc(Cl)c(Cl)c3)C2)n1 (stereo not given)	none
CC(C)N(C)C(=O)c1cc(-c2cnc(C(C)(C)C)nc2)nc2cc(F)ccc12	none
Cc1ccc(N2CCN(c3nc4c(S(=O)(=O)c5ccc(C)c(C)c5)nnn4c4ccccc34)CC2)c(C)c1	none
O=C(c1cccc(O)c1)N1CC=C(c2cnc3cnc(-c4ccccc4)cn23)CC1	KDM5B inh 28µM
CC(Sc1cc(-c2ccccc2)ncn1)C(=O)c1ccccc1 (stereo not given)	none
COCCCNc1ccc2nnc(-c3ccc(C)cn3)n2n1	KDM5B inh 40µM
Fc1ccccc1-c1cc2c(cn1)CN(Cc1cccnc1)CCN2	KDM5B inh 31.6µM
O=C(CCc1cccnc1)N1CC(COc2ccccc2)C2(C1)CN(c1ccccc1)C2 (stereo not given)	none
CCOC(=O)c1ccc(NC(=O)CSC2=Nc3ccccc3N=C(c3cccc(OC)c3)C2)cc1	none
COc1ccc(OC)c(NC(=O)Cn2cnc3ccc(S(=O)(=O)N4CCC(C)CC4)cc3c2=O)c1	none
CN(C(=O)c1cnc2n[nH]c(-c3ccccc3)c2n1)c1ccccc1	none
COc1ccccc1CNC(=O)C1(c2cccs2)CCOCC1	none
CC(=O)N1CC2(CCN(Cc3ccccn3)CC2)Cc2ccccc21	none
Cc1ccc(NC(=O)C(=O)NCC(c2cccnc2)N2CCN(Cc3ccccc3)CC2)cc1Cl (stereo not given)	none
O=[S+]([O-])(c1ccncc1)c1nnn2c1nc(N1CCC(F)CC1)c1ccccc12	none
CCc1ccccc1NC(=O)C(CC)CC	none
CCOc1ccccc1-c1nc(-c2nnn3c2COC(c2ccccc2Cl)C3)no1 (stereo not given)	KDM5B inh 28µM
COC(CNC(=O)c1ccc(CNS(=O)(=O)c2ccc(Br)cc2)cc1)OC	none
Cc1cccc(-c2noc(-c3ccc(N4CCN(C)CC4)c([N+](=O)[O-])c3)n2)c1	none
Cc1ccc(S(=O)(=O)N[C@H]2CO[C@H]3[C@@H]2OC[C@@H]3n2nnnc2Oc2ccc(-n3cncn3)cc2)cc1	none
Cc1noc(-c2cccn3c(CNC(=O)c4ccc(F)c(Cl)c4)nnc23)n1	KDM5B inh 14µM
CCc1nncn1C1CCN(C(=O)Nc2ccc(Cl)cc2F)C1 (stereo not given)	none
N#Cc1ccc(CSc2ccc3c(c2)OCCO3)cc1	none
NC(=O)Nc1ccc(C(=O)OCC(=O)N2CCCC2=O)cc1	none
O=C1NCCCCCCN(C(=O)c2cc3ccccc3[nH]2)[C@H]2CCC[C@@H]12	none
Brc1ccc2[nH]c3c(NCc4ccccn4)ncnc3c2c1	none
CC(C)(C(=O)NCc1cccc(C(F)(F)F)c1)C1CCOCC1	none
O=C1CC(c2noc(-c3ccc(OC(F)(F)F)cc3)n2)CN1c1ccc(F)cc1 (stereo not given)	none
CCCN1CCC2(CCN(C(=O)c3ccccc3F)CC2)Oc2ccccc21	none
CC(C)(O)CCc1cccc(C(=O)NCCCc2ccccn2)c1	none
COC(=O)c1ccc(CNC(=O)CC2Sc3ccccc3NC2=O)cc1 (stereo not given)	none
COCCN(C)C[C@@H]1CN(C(=O)c2cc(F)cc(C#N)c2)C[C@@H]1CO	none
Cc1cccc(CNC(=O)c2cc3c(N(C)Cc4ccccc4)nc(C)cn3n2)c1	KDM5B inh 25µM
Cc1ccc2c(-c3oc4ccccc4c3N)cc(=O)oc2c1	none
CS(=O)(=O)N1CCC(OC2CCN(C(=O)NCc3ccc(F)cc3)CC2)CC1	none
CCCCn1nnnc1CSc1nnc(-c2cccc(C)c2)n1-c1ccccc1	none
O=C(NC1CCCC1)c1cc(C2CC2)nc2onc(C3CCNCC3)c12	KDM5B inh 79µM
O=C(Cn1ccn2nc3c(c2c1=O)CCCC3)NCc1cccs1	KDM5B inh 20µM
CC(C)c1ccc(CN2CCC(CNS(=O)(=O)C3CC3)C2)cc1 (stereo not given)	none
O=C(O)C[C@@H]1CCN(C(=O)C2CCCCC2)C[C@@H]1CCN1CCC(C(=O)O)CC1	none
COc1ccc(OCc2nc(C)c(CCO)c(=O)n2CC(=O)N(C)c2cccc(C)c2)cc1	none
Cc1cccc(Cn2c(CNS(=O)(=O)c3ccc(Cl)s3)nc3cccnc32)c1	none
Cc1ccc(S(=O)(=O)c2nnn3c2nc(N2CCCCC2)c2ccccc23)cc1C	none
O=C(O)CCC(=O)OCCCc1ccccc1	none
CNCc1cn(C[C@H]2O[C@@H](CC(=O)N(C)Cc3ccccc3)[C@H](O)[C@@H]2O)nn1	none
CCCNc1c(NC(=O)NCc2ccccc2)c(=O)oc2ccccc12	none
O=C(Nc1ccc(F)cc1)c1cccn2nccc12	none
O=C(NC1CCOC2(CCOCC2)C1)c1ccc(-c2cnco2)cc1 (stereo not given)	none
O=C1c2cnc(-c3ccccc3)nc2OCCN1c1cccc(C(F)(F)F)c1	none
